Most compounds without a hit are left out; they make up all but 3.9% or so of the library.
TWEAK-Fn14 inh: inhibitors of TWEAK-Fn14 interaction signaling | inhibition, % at 10 µM | AID 1159606 | TWEAK-stimulated Fn14 reporter cells, luciferase luminescence, 8 h | 360,000 tested, 2% active; in the data active = inhibition above about 50%
aSyn UTR inh: MLPCN primary screen, SNCA 5' untranslated region; alpha-synuclein 5'UTR reporter, inhibitor activity; inhibition, % (tested at 7.5 µM); 300,000 tested, 0.82% active; AID 1813; in the data active = inhibition above about 60%;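 also: H4 neuroglioblastoma cells stably carrying SNCA 5'UTR luciferase fusion; 0% = DMSO wells and 100% = positive control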
HSP90 refold inh: HSP90 refolding inhibition in rabbit reticulocyte lysate | luciferase refolding luminescence, 3 h | inhibition, % at 5.6 µM | 290,000 tested, 0.91% active;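 active = inhibition above the screen-wide mean plus 3 SD, computed separately per campaign, cut at about 16% in these data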;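 also: 0% = DMSO wells and 100% = 60 µM geldanamycin wells; inhibitors lower the luminescence because luciferase stays unfolded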
HIF-2a inh: HIF-2a inhibition; inhibition, % at 18.8 µM; AID 624352; 360,000 tested, 0.72% active; 786-0 RCC cells HIF-2a reporter, luciferase luminescence, overnight;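 active = inhibition of the luminescence signal of 40% or more relative to plate controls, in a single-dose primary screen at 18.75 µM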
TROY signal inh: blocks TROY-dependent signaling in reporter cells | Q293 LMP1-TROYcd NF-kB luciferase reporter, 4 h | 360,000 tested, 0.98% active | inhibition, % at 10 µM;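 active = compounds whose plate-normalised and pattern-corrected inhibition of the luciferase reporter signal at the single screening dose is 50% or more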
C8 TRAIL sens: sensitizes caspase-8 expressing cells to TRAIL; AID 624354; inhibition (viability loss, TRAIL sensitization), % at 10 µM; 360,000 tested, 1% active; NB7+C8 cells + TRAIL, ATPlite viability luminescence;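 active = compounds causing at least 50% loss of cell viability in the single-dose screen, relative to plate controls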
HSP90 confirm: HSP90 inhibition, confirmation assay; AID 1846; inhibition, % at 5.9 µM; 2,300 tested, 64% active; shares compounds with HSP90 refold inh; rabbit reticulocyte lysate, luciferase refolding luminescence, 3 h; in the data active = inhibition above about 18%;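 also: 0% = vehicle wells and 100% = reference inhibitor wells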
FLuc counter: counter-screen for HSP90 inhibitors: inhibitors of firefly luciferase; inhibition, % at 5.9 µM; 2,300 tested, 48% active; shares compounds with HSP90 refold inh; purified native firefly luciferase, luminescence;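 active = inhibition above the mean inhibition of all tested sample wells plus 3 SD, cut at about 10% in these data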;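 also: 0% = DMSO with luciferase and 100% = wells lacking luciferase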
Target sequence (P08659 whole entry, looked up): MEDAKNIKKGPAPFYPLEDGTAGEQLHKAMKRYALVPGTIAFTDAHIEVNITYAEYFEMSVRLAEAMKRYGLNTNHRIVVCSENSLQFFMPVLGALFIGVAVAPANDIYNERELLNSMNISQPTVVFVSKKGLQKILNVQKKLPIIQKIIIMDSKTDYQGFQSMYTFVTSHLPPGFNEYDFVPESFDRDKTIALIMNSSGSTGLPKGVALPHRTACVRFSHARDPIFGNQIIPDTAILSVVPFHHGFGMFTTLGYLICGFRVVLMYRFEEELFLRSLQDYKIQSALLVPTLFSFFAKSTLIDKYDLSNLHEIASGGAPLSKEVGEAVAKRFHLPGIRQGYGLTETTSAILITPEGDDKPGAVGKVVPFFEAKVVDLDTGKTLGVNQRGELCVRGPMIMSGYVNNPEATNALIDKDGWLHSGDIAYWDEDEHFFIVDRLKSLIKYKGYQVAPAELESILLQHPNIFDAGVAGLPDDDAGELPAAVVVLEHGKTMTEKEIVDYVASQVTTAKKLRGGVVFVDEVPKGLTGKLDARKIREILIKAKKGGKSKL
Active calls of the source: *; / = not tested or not shown.

SMILES	TWEAK-Fn14 inh	aSyn UTR inh	HSP90 refold inh	HIF-2a inh	TROY signal inh	C8 TRAIL sens	HSP90 confirm	FLuc counter
COc1ccc(/C=C/C(=O)c2ccccc2)cc1COc1ccc(F)cc1	8	-33	2	2	-39	22	/	/
COc1ccc(CCNC(=O)c2cc(-c3cc(Cl)cc(Cl)c3)oc2C)cc1	8	14	19*	12	12	1	6	-4
COc1ccc(NC2=C(C(C)=O)C(c3ccc(N(C)C)cc3)C(C(C)=O)C(C)(O)C2)cc1 (stereo not drawn)	-17	-22	2	8	-1	-10	/	/
CCCCC(=O)NC(c1ccco1)c1cc(Cl)c2cccnc2c1O (stereo not drawn)	26	41	4	35	21	37	/	/
CCOC(=O)c1oc2ccc(S(=O)(=O)N3CCC(C)CC3)cc2c1C	9	21	21*	-3	2	-4	-2	-9
Cc1cc(C(=O)Nc2ccc(Cl)cc2)c(C)n1-c1ccccc1	103*	87*	81*	73*	89*	83*	81*	80*
COc1ccc(NC(=O)N2CCCC(c3nc(-c4ccc(C(C)C)cc4)no3)C2)cc1 (stereo not drawn)	59*	-164	65*	-34	69*	21	1	-13
Cc1nc(N)sc1-c1csc(Nc2ccc(S(N)(=O)=O)cc2)n1	19	-38	60*	-3	13	0	-6	-9
CC(=O)Nc1ccccc1OCC(=O)c1cc(C)n(Cc2cccs2)c1C	64*	-150	47*	-35	36	26	69*	-15
COC(=O)C[C@@H]1CC[C@H](NS(=O)(=O)c2ccccc2F)[C@@H](CO)O1	/	/	/	7	/	2	/	/
COc1cc2ccccc2cc1C(=O)OCC(=O)N1CCOCC1	-14	18	3	-15	-2	0	/	/
N/C(=N\N=C\c1ccc2c(c1)OCO2)c1nonc1N	21	-34	21*	-142	-25	40	54*	37*
COc1ccc(NC(=O)[C@@H]2CCCN2S(=O)(=O)c2ccccc2F)cc1S(=O)(=O)N1CCCCC1	18	/	/	22	-1	-10	/	/
COc1cccc(C(=O)Oc2ccc(/C=N/Nc3ccc(C(=O)O)cc3)cc2OC)c1	60*	-56	22*	-32	-5	3	48*	31*
O=C(NCc1ccncc1)[C@@H]1CCCN1C(=O)[C@H]1CCCN1	-4	/	/	2	-7	-1	/	/
CCC(C)c1ccc(OCc2ccc(C(=O)OC)o2)cc1 (stereo not drawn)	-46	9	26*	9	-56	-3	65*	-22
O=C(C(c1ccccc1)c1ccccc1)N1CCOCC1	6	4	47*	7	3	-24	-4	-7
Cc1nnc(N/N=C/c2ccccc2O)n1N	-5	-42	58*	-7	-17	-7	-4	-18
CCC(=O)C1CCCN(C(=O)c2ccc3nc(-c4cccc(OC)c4)oc3c2)C1 (stereo not drawn)	39	-85	25*	-85	53*	16	32*	15*
O=[N+]([O-])c1ccc(N2CCOCC2)cc1O	-12	-30	2	2	-8	4	/	/
O=C(O)c1ccc(-c2ccccc2Cl)o1	1	-1	28*	-17	-63	-10	30*	-20
Cc1cccc(NC(=O)c2ccc3c(c2)OCCO3)c1	36	-1	34*	-74	3	87*	48*	36*
O=C(CN1C(=O)CCC1=O)NNc1ccc2ccccc2c1	70*	/	26*	-60	67*	20	13	-13
Oc1ccc(Br)cc1CNc1cccc2cccnc12	17	12	25*	-1	26	-1	2	0
CCc1nnc(N/N=C/c2ccc(-c3ccc([N+](=O)[O-])cc3)o2)n1N	-23	-13	36*	-27	-3	-5	-3	-6
SMILES	TWEAK-Fn14 inh	aSyn UTR inh	HSP90 refold inh	HIF-2a inh	TROY signal inh	C8 TRAIL sens	HSP90 confirm	FLuc counter
Cc1ccc(C(=O)NNc2ncnc3c2cnn3C)cc1	-22	-16	2	4	-6	15	/	/
CCN(CC)C(=O)c1cccc(-c2csc(C(O)c3cccc(OC)c3)n2)c1 (stereo not drawn)	21	/	/	19	24	8	/	/
O=C1C(=C2SCCCS2)CC/C1=C\c1ccc(F)cc1	104*	119*	54*	65*	86*	84*	92*	86*
CCCCn1nnnc1C1(C)CCC(=O)N1CCc1ccc(OC)c(OC)c1 (stereo not drawn)	9	/	/	4	-4	-14	/	/
CN(C)C(=O)CCc1ccc2c3c([nH]c2c1)[C@]1(CCc2ccccc2)[C@@H](C(=O)N2CCCCC2)C[C@H](CC(=O)NCCCn2ccnc2)C(=O)N1CC3	-8	/	/	5	1	-26	/	/
Cc1cc2nc(NC(=O)C3(C)CCN(C)C3)[nH]c2cc1C (stereo not drawn)	-27	/	/	-27	11	-26	/	/
FC(F)(F)c1cnc(NNC(=S)Nc2cccnc2)c(Cl)c1	2	9	-2	26	8	5	/	/
CC(=O)Nc1ccc(C(=O)Nc2ccc3c(c2)OCCO3)cc1	24	21	-1	-41	-21	18	/	/
CSc1ccc(OC2(C)CCN(Cc3cc4ccccc4o3)C2)cc1 (stereo not drawn)	-18	/	/	-3	13	3	/	/
COc1ccc(/C=C/c2c([N+](=O)[O-])c(=O)n(C)c(=O)n2C)cc1OC	-16	-9	1	12	-9	-13	/	/
CC(C)Oc1cccc(C(=O)NC(=S)Nc2ccccc2)c1	59*	-90	23*	-57	67*	12	20*	8
C/C(=N\Nc1nc2ccccc2[nH]1)c1ccc(N2CCOCC2)cc1	-21	-163	19*	-204	-16	73*	1	-12
Cc1cc(C(=O)Nc2ccc3c(c2)OCO3)cs1	18	-233	20*	-154	-46	36	12	-14
Clc1ccc(OCCN2CCOCC2)cc1	-20	-2	18*	-15	-5	6	-5	-5
Cc1ccc2c(c1)COc1c3ccc(C(=O)O)cc3nn1-2	81*	51	96*	83*	-56	34	94*	79*
COc1ccc(CCN2C(=O)CSCC2(C)C(=O)Nc2ccc3c(c2)OCCO3)cc1OC (stereo not drawn)	/	/	/	-16	/	-14	/	/
CN(C(=O)CSc1nc(-c2ccccc2)cn1N)C(c1ccccc1)c1ccccc1	-2	-5	18*	4	1	5	-1	-6
CCN1CCN(c2ccc(Cl)cc2NC(=O)c2ccc(-n3nc(C)cc3C)cc2)CC1	-39	/	/	-5	-1	26	/	/
COc1ccc(Cl)cc1NC(=O)COC(=O)C1=NNC(=O)CC1	0	/	/	10	-14	4	/	/

Source: PubChem (several laboratories)
